The campaign covered roughly 350,000 compounds. About 1,200 (0.34%) were called active. Roughly 3% stayed inconclusive and do not appear here. The sample holds actives, similar compounds and a random draw of the others, so the mix is not that of the screen. A number with no mark means an inactive call. Calls come from the whole dose curve; as a rule, active = well fitted inhibition curve with a large enough effect; inconclusive = small, poorly fitted or top-dose-only effect; inactive = no such curve, though single readings can be large or run the other way.
Potency is the fitted concentration of half-maximal effect.

DNA repair nuclease/redox regulator APEX1 (Homo sapiens), sequence (P27695 whole entry, looked up): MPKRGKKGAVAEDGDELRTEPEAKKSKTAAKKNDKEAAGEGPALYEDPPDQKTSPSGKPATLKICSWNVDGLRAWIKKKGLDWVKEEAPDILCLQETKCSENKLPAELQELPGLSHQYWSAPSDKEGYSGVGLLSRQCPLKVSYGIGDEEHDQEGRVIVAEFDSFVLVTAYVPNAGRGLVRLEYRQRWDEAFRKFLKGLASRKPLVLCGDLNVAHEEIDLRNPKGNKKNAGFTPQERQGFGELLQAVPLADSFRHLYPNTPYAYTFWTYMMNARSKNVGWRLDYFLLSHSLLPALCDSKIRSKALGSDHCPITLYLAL

This test concerns the target DNA repair nuclease/redox regulator APEX1 (Homo sapiens) (UniProt P27695). Description: qHTS Assay for Inhibitors of the Human Apurinic/apyrimidinic Endonuclease 1 (APE1).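 For activity change, negative = inhibition: plate controls were vehicle for no effect and reference inhibitor for full effect.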 Note: nearly all actives have a fitted effect of over 55% in size. The note with it: recombinant APE1, TAMRA/BHQ-2 abasic DNA cleavage fluorescence; activity change, negative = inhibition: at 65.8 µM (top of the series). From the text:
The apurinic/apyrimidinic endonuclease APE1 is the primary mammalian enzyme responsible for the removal of abasic (or AP) sites in DNA and functions centrally in the base excision DNA repair (BER) pathway. […] Thus, targeting APE1 could improve the efficacy of current treatment paradigms by promoting selective sensitization or protection of diseased and normal cells, respectively.
Inhibition of APE1 activity was screened by utilizing double-stranded short substrate containing tetrahydrofuran (THF) abasic site labeled with rhodamine-type fluorophore (TAMRA) at the 5'-end and with non-fluorescent Black Hole Quencher-2 (BHQ-2) at the opposing 3'-end. An increase in the fluorescence intensity due to incision of the abasic site by APE1 was used to measure the enzyme activity.
NIH Chemical Genomics Center [NCGC]
NIH Molecular Libraries Probe Centers Network [MLPCN]
Assay Provider: David M. Wilson, III, National Institute on Aging, NIH
Three uL of enzyme solution (0.75 nM APE1 final concentration) was dispensed to 1536-well Greiner black solid bottom plates. […] The plates were incubated for 15 min at room temperature, and then 1 uL of substrate solution (50 nM final concentration of TAMRA/BHQ-2) was added to start the reaction. The plates were immediately transferred into ViewLux High-throughput CCD imager (Perkin-Elmer) in order to measure the reaction progress in kinetic mode (three reads every 60 seconds) using 525 nm excitation and 598 nm emission fluorescence protocol. The fluorescence intensity difference between the third and the first time points was used to compute reaction progress. Results were normalized to buffer only columns and NSC13755 positive controls and negative control DMSO treated wells.
In general terms: In qHTS, concentration-response curves come from the screen itself.
In the case of `COc1ccc(CCCOC(Cn2ccnc2)c2ccc(OC)cc2)cc1` (centres undefined), the Potency result was “inactive”.

Consider `O=C1CSc2ccc(C(=O)NCc3ccccn3)cc2N1`, for which the “activity change, negative = inhibition” value is 6.27%.

With `COc1ccccc1CNc1ccnc(-c2c(C)noc2C)n1`, the “activity change, negative = inhibition” value is -1.54%.

Turning to `O=C(CSc1nnc(-c2ccco2)n1-c1ccccc1)NCCc1ccccc1`, the “activity change, negative = inhibition” value is -4.34%.

On to `NC(=O)c1sc(-c2ccsc2)cc1N`, for which the “activity change, negative = inhibition” value was 1.82%.

In the case of `O=C(CCS(=O)(=O)c1ccc(Br)cc1)NCCc1ccc(Cl)cc1`, the “activity change, negative = inhibition” value is -4.92%.

On to `Cc1ccc(-c2nn(-c3ccccc3)cc2/C=C2\SC(=S)N(CCCCCC(=O)O)C2=O)o1`, for which the “activity change, negative = inhibition” value is -84.3%.

As to `CC(C)(C)c1ccc(OC2C=CC(C#Cc3ccccc3)OC2CO)cc1` (centres undefined), the activity change, negative = inhibition was 3.5% [at 12.4 µM].

Consider `C=CCOC(=O)COCCC(C)C`, for which the “activity change, negative = inhibition” value is 16.3%.

As for `Nc1nc2c(nc(Cl)n2C2OC(CO)C(O)C2O)c(=O)[nH]1` (centres undefined), the “activity change, negative = inhibition” value was 12.3%.

For the molecule `COc1ccc(CC(N)C(=O)NC2C(O)[C@H](n3cnc4c(N(C)C)ncnc43)O[C@@H]2CO)cc1` (some centres undefined), the “activity change, negative = inhibition” value was -0.283%.

For `COC(=O)[C@@H]1C[C@@]2(O)[C@H](O)[C@H](O)[C@H](O)C[C@H]2N1CC1CCCCC1`, the “activity change, negative = inhibition” value is -5.46%.

As for `CO[C@H]1COC(=O)[C@@H](OCc2ccccc2)/C=C\[C@H](C)[C@@H](OC)COC(=O)[C@H](OCc2ccccc2)/C=C\[C@@H]1C`, the activity change, negative = inhibition was 33.1% [at 12.4 µM].

For `CCOC(=O)C1=NO[C@@]2(C=C(Br)C(=O)[C@H]3O[C@H]32)C1`, the Potency is 7.94 µM (active).

Consider `CC(C)(C)OC(=O)C1=C(CO)CS[C@@H]2[C@H](NC(=O)Cc3ccccc3)C(=O)N12`, for which the “activity change, negative = inhibition” value was -6.04%.

In the case of `COc1ccc(-c2nc3c(c4c2C[C@H](c2ccccc2)OC4)CN(C(=O)c2cccnc2)CC3)c(C)c1`, the activity change, negative = inhibition was -2.55% [at 12.4 µM].

On to `CN[C@@H]1[C@H](O[C@H]2[C@H](O[C@H]3[C@H](O)[C@@H](O)[C@H](N=C(N)N)[C@@H](O)[C@@H]3N=C(N)N)O[C@@H](C)[C@]2(O)CO)O[C@@H](CO)[C@H](O)[C@H]1O`, for which the “activity change, negative = inhibition” value was 0.585%.

On to `COc1ccc2[nH]c3c(C)c4cc[n+](C)cc4c(C)c3c2c1`, for which the Potency is 12.6 µM (active).

Regarding `C=CC1=C(C(=O)O)N2C(=O)[C@@H](NC(=O)/C(=N\OCC(=O)O)c3csc(N)n3)[C@H]2SC1`, the Potency is 11.9 µM (active).

As to `O=C(CN1C(=O)c2cccc3cccc(c23)C1=O)N1CCCCC1`, the “activity change, negative = inhibition” value was 0.89%.

In the case of `CC(=O)Oc1c2c(c3c(c1CC=C(C)C)O[C@@]14C(=CC5CC1C(C)(C)OC4(C/C=C(\C)C(=O)O)C5=O)C3=O)OC(C)(CCC=C(C)C)C=C2` (some centres undefined), the “activity change, negative = inhibition” value was -5.43%.

As for `CCC[C@@H]1C[C@@]1(CCC)C(NC(=O)c1ccc(-c2ccccc2)cc1)c1cccc(Cl)c1` (some centres undefined), the “activity change, negative = inhibition” value is -0.889%.

As to `C[C@H]1CCC[C@@]2(C)CCCC[C@]12O`, the “activity change, negative = inhibition” value was 9.26%.

`O=C(CCNC(=O)c1ccccc1)NN=Cc1ccc(Br)o1`: the Potency was 15 µM (active).

Regarding `COc1ccccc1N1CCN(CC(=O)NC(=O)NCc2ccco2)CC1`, the “activity change, negative = inhibition” value was 2.75%.

In the case of `Cc1ccc(C(=O)O)cc1-c1ccc(/C=C2\SC(=O)N(CC(=O)Nc3ccc4c(c3)OCO4)C2=O)o1`, the Potency is 7.52 µM (active).

As for `CCNc1ccc(C(=O)OCC(=O)N2c3ccccc3NC(=O)C2(C)C)cc1[N+](=O)[O-]`, the “activity change, negative = inhibition” value was 3.79%.

Turning to `CC/C=C/C/C=C/C/C=C/CCCCCCCC(=O)OCC`, the “activity change, negative = inhibition” value was -3.48%.

For `COc1ccc2c(=O)cc(-c3ccccc3)oc2c1O`, the “activity change, negative = inhibition” value was -7.77%.

For the molecule `COc1cccc(Cn2c(=O)cnc3cncnc32)c1`, the “activity change, negative = inhibition” value is -0.484%.

`O=C(CCC1CCCN(C(=O)c2ccc(F)c(F)c2)C1)N1CCN(c2ccccn2)CC1` (centres undefined): the “activity change, negative = inhibition” value was 5.21%.

As to `CS(=O)(=O)NC(=O)CCC/C=C\C[C@H]1C(=O)C[C@@H](O)[C@@H]1/C=C/[C@H](O)COc1ccccc1`, the “activity change, negative = inhibition” value is 1.1%.

As to `CC(Oc1ccccc1)C(=O)N[C@@H]1C(=O)N2[C@@H]1SC(C)(C)[C@@H]2C(=O)O` (some centres undefined), the activity change, negative = inhibition is -2.93% [at 21 µM].

As for `O=c1c(-c2cc(F)cc(F)c2)nc2cnc(Oc3ccccc3)nc2n1C[C@H]1CCCO1`, the “activity change, negative = inhibition” value is 3.92%.

Turning to `C=Cc1ccc(C(=O)N2CCCC(CCC(=O)N3CCN(c4ccccn4)CC3)C2)cc1` (centres undefined), the Potency was 0.67 µM (active).

As for `CCCCC/C=C\C/C=C\CCCCCCCCCC(N)=O`, the “activity change, negative = inhibition” value was 3.71%.

Turning to `N#Cc1ccc(CN2CCCC3(CCN(C(=O)c4ccco4)CC3)C2)cc1`, the “activity change, negative = inhibition” value was -2.4%.

For the molecule `C=C[C@](C)(O)CCC1C(=C)CCC2[C@@](C)(CO)CCC[C@@]12C` (some centres undefined), the “activity change, negative = inhibition” value was -0.9%.

Consider `COC(=O)C1(C)C=CC2(CCCCC2)N1C(C)=O` (centres undefined), for which the “activity change, negative = inhibition” value is 10.3%.

As to `CC/C=C\C/C=C\C/C=C\C/C=C\C/C=C\C/C=C\CCC(=O)NCCc1ccc(O)c(O)c1`, the “activity change, negative = inhibition” value is -1.09%.

Take `CCOC(=O)c1ccc[n+](CC(=O)Nc2ccccc2OC(F)F)c1`: the “activity change, negative = inhibition” value is 0.0835%.

On to `Cc1csc(-c2coc3cc(O[C@@H]4O[C@H](CO)[C@@H](O)[C@@H](O)[C@H]4O)ccc3c2=O)n1`, for which the “activity change, negative = inhibition” value is -2.33%.

Regarding `COC(=O)C1(C(C)=O)CC2=CC[C@H]3C(=O)N(c4ccccc4)C(=O)[C@H]3[C@@H]2Cc2ccccc2[C@@H]1C[N+](=O)[O-]` (some centres undefined), the Potency entry is “inactive”.

Consider `O=C1N[C@@H](c2ccccc2)COC(=O)[C@H](Cc2ccc(F)cc2)C/C=C\C[C@@H]1CC(=O)N(CCO)Cc1ccccc1`, for which the “activity change, negative = inhibition” value is 27.2%.

The record behind these values is PubChem BioAssay AID2517 (National Center for Advancing Translational Sciences (NCATS), 2012).
